# Reference: PubChem BioAssay AID492967 (ICCB-Longwood Screening Facility, Harvard Medical School, 2010)
# Several values for one entry are separate records, joined by “and”; a condition that tells them apart may be missing. Equal values may be shown once. About 320 (0.23%) of roughly 140,000 compounds were called active. Cut-off read from the data, not from the text of the source: active = z-score mostly below about -2.9 (no sharp cut-off); inactive = mostly above about -1.9. The sample as a whole holds a higher share of actives than the screen did. More than one record can exist for a structure, and the calls need not agree.
# Tested on: CapD gamma-glutamyltranspeptidase (Bacillus anthracis Ames Ancestor)
# Test: inhibition of CapD gamma-glutamyltranspeptidase – biochemical, fluorescence intensity, primary screen (AID 492967)
# Conditions: purified CapD enzyme, fluorescence intensity read-out; stronger effect = lower value
row,Compound,z-score
1,COC(=O)c1c(NC(=O)c2c(-c3c(Cl)cccc3Cl)noc2C)sc2c1CCCC2,-0.55 (inactive)
2,NC(=S)c1ccc(-c2csnn2)cc1,-0.465 (inactive)
3,CC(C)(C)C(=O)N(Cc1cccnc1)Cc1ccc(Cl)cc1Cl,-0.865 (inactive)
4,O=C(NCCc1ccccc1)c1cc2c(s1)CS(=O)(=O)C2,0.17 (inactive)
5,COc1ccc(OC)c(/C=N/NC(=O)c2cn(C)c3ccccc23)c1,14.4 (inactive)
6,CCC1CCCCN1C(=O)CSc1ccc(C)cc1 (stereo not given),-0.23 (inactive)
7,CCOc1ccc(CCNC(=O)c2nnc(-c3cccnc3)o2)cc1OCC,0.25 (inactive)
8,CCN1C(=O)/C(=C/c2ccccc2)SC1=S,0.005 (inactive)
9,COc1ccc(N2CCN(c3ncnc4sc(C(=O)NCc5ccccc5OC)c(C)c34)CC2)cc1,-0.385 (inactive)
10,O=C(O)CSc1ncn(-c2ccccc2)n1,0.115 (inactive)
11,CCc1ccc(NC(=O)Cc2csc(C)n2)cc1,-0.185 (inactive)
12,O=c1[nH][nH]c(=O)c2c(N=Cc3c[nH]c4ccccc34)cccc12,57.4 (inactive)
13,O=[N+]([O-])c1ccc(-c2ccc(-c3[nH]c(-c4cccc([N+](=O)[O-])c4)nc3-c3ccccc3)cc2)cc1,0.025 (inactive)
14,CCC(C)(C)c1cc2cc(NS(=O)(=O)c3ccccc3)ccc2[nH]1,-0.4 (inactive)
15,CCOC(=O)C1=NN(C(=O)CCc2ccccc2)C(O)(c2ccc(Cl)cc2)C1 (stereo not given),-1.38 (inactive)
16,CCCNC(=O)Nc1ccc2snnc2c1,26.7 (inactive)
17,COCCNC(=O)c1ccc(Cn2c(SCC(=O)NCC3CCCO3)nc3ccc(Br)cc3c2=O)cc1 (stereo not given),-0.085 (inactive)
18,Cc1cccc(-c2noc(-c3ccc(OC(F)(F)F)cc3)n2)c1,-0.145 (inactive)
19,O=C(CN1CCN(c2ccc([N+](=O)[O-])cn2)CC1)Nc1ccc2c(c1)OCO2,-0.23 (inactive)
20,CCOC(=O)c1cc2cccnc2nc1C,-0.34 (inactive)

row,Compound,z-score
1,Nc1ccc2c(c1)C/C(=C\c1ccco1)C2=O,-3.17 (inactive)
2,CC(=O)Nc1ccccc1C(=O)OCC(=O)Nc1nc2ccccc2s1,-0.695 (inactive)
3,O=C(Nc1nccs1)c1cc(=O)c2ccccc2o1,-0.41 (inactive)
4,COc1cc(Br)c(C2C(C(=O)OCCOc3ccccc3)=C(C)NC3=C2C(=O)CCC3)cc1OC (stereo not given),22.1 (inactive)
5,CN(c1ncnc2c1nc1n2CCCCC1)C1CCCCC1,0.88 (inactive)
6,O=[N+]([O-])c1cccc(C2(O)CN(c3ccc(Cl)cc3)C3=[N+]2CCCS3)c1 (stereo not given),0.185 (inactive)
7,CC(C)(C)c1ccc(S(=O)(=O)Nc2ccc3c(c2)N(S(=O)(=O)c2cccc(C(F)(F)F)c2)CC3)cc1,-0.6 (inactive)
8,CCC(C)NC(=O)c1onc(C)c1Cl (stereo not given),-0.44 (inactive)
9,O=C1CCc2ccccc2CN1,0.13 (inactive)
10,Cc1cccc(N2CCN(C(=O)c3cccc(N4C(=O)C5C6C=CC(C6)C5C4=O)c3)CC2)c1C (stereo not given),-0.42 (inactive)
11,O=C(O)c1cc2c(s1)CS(=O)(=O)C2,-3.92 (active)
12,O=C1NC(=S)N/C1=C\c1c(F)cccc1Cl,-4.06 (active)
13,CCOC(=O)N/N=C1/c2ccccc2C2(O)NC(=O)NC12O (stereo not given),0.15 (inactive)
14,Nc1[nH]c(=S)sc1C(=O)Nc1nccs1,-5.56 (active)
15,C=CCn1cc(C=C2C(=O)N(C)C(=S)N(C)C2=O)c2ccccc21,3.29 (inactive)
16,CC(C)(C)NC(=S)NNc1c(Cl)cncc1Cl,0.41 (inactive)
17,C=CCN1CCN(C(=O)C2CC2)CC1,0.655 (inactive)
18,CC1CCc2c(sc(NC(=O)c3sc4ccccc4c3Cl)c2C(=O)OC(C)C)C1 (stereo not given),-0.045 (inactive)
19,CCn1c2ccccc2c2cc(CN3CCN(C(=O)c4ccccc4OC)CC3)ccc21,14 (inactive)
20,CCOC(=O)c1cc(C#N)c(C)nc1N1CCN(C(=O)OCCN2CCN(Cc3cc4c(cc3Cl)OCO4)CC2)CC1,-0.455 (inactive)

row,Compound,z-score
1,CC1(C)c2ccccc2N2CCC(=O)NC21/C=C/c1cccnc1 (stereo not given),0.115 (inactive)
2,O=C(O)Cn1cc(/C=C2\C(=O)NN(c3ccccc3)C2=O)c2ccccc21,-6.26 (active)
3,Cc1ccc2nc(N3CC(=O)N(CCc4ccccc4)C(=O)C3)c3nncn3c2c1,-0.125 (inactive)
4,CCOc1cc(/C=C2\SC(=S)N(c3c(C)n(C)n(-c4ccccc4)c3=O)C2=O)ccc1O,-1.1 (inactive)
5,O=C(NCCCN1CCCCC1)c1cc(-c2ccncc2)nc2ccccc12,0.14 (inactive)
6,Cc1nc2ccccc2n1CC1CC1(Cl)Cl (stereo not given),-0.66 (inactive)
7,O=C(OCC(=O)N1CCCCC1)c1ccc(OC(F)(F)F)cc1,0.135 (inactive)
8,CC(=O)c1cc(Cl)cc(Cl)c1OC(=O)c1c(-c2c(Cl)cccc2Cl)noc1C,-0.58 (inactive)
9,COc1cc(C(=O)Nc2c3c(nn2-c2cccc(C)c2C)CS(=O)(=O)C3)cc(OC)c1OC,0.345 (inactive)
10,CCOc1cc(/C=C2\SC(=S)N(C(C)C(=O)O)C2=O)ccc1O (stereo not given),-2.57 (inactive)
11,O=C(O)c1cc2ccccc2c(=O)s1,0.97 (inactive)
12,COc1ccc(CCNC(=O)CCC(=O)Nc2nc(-c3cc4ccccc4oc3=O)cs2)cc1OC,0.27 (inactive)
13,Cc1ccc(Oc2cc(Oc3ccc(C)cc3)c3noc4c3c2C(=O)c2ccccc2-4)cc1,0.03 (inactive)
14,COc1ccccc1N1CCN(c2ncnc3sc(C(=O)Nc4ccc5c(c4)OCCO5)c(C)c23)CC1,-0.055 (inactive)
15,Cc1c(NC(=O)c2cccnc2)c(=O)n(-c2ccccc2)n1C,-0.255 (inactive) and -5.24 (active)
16,COc1ccc2oc(=O)c(C(=O)O)cc2c1,31.1 (inactive)
17,COc1cccc(N/C(SCc2c(F)cccc2Cl)=C(/C#N)C(=O)NCc2ccccc2)c1,-0.425 (inactive)
18,O=C(c1ccco1)N1CCN(Cc2cccc(C(F)(F)F)c2)CC1,0.64 (inactive)
19,COc1ccc(S(=O)c2ccccc2C(=O)O)cc1 (stereo not given),0.375 (inactive)
20,CN(C)C=NC(=O)c1ccc(Oc2ncc(C(F)(F)F)cc2Cl)cc1,-0.275 (inactive)
